In the library only some 1.2% were active in any assay of this set; here they are far more common.
TLR4-MyD88 BLA: inhibitors of human TLR4-MyD88 binding. O00206+Q99836. HeLa CL3-4 TLR4/MyD88 BLA complementation, FRET ratio. inhibition, % at 8.4 µM. 200,000 tested, 0.18% active; in the data active = inhibition above about 25%
NPR2 activator: GC-B (human) receptor activation | HEK293-GC-B cells, CNP EC30, cGMP TR-FRET; 0% at EC30 CNP, 100% saturating CNP | activation, % at 10 µM | P20594 | 370,000 tested, 0.11% active;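 active = activation at 10 µM reaching about 35% in either raw or pattern-adjusted values, limit read from the data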
NPR1 activator: GC-A (human) enzyme activation. P16066. 370,000 tested, 0.14% active. activation, % at 10 µM. HEK293 GC-A cells, cGMP TR-FRET, EC30 ANP; 0% at EC30 ANP, 100% saturating ANP; in the data active = activation above about 40%
TLR9-MyD88 inh: blocks human TLR9 binding to MyD88. 340,000 tested, 0.21% active. Q9NR96+Q99836. CHO BLA complementation TLR9-MyD88, CCF4 FRET ratio. inhibition, % at 4.98 µM;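 active = inhibition above the mean over all tested compounds plus 3 SD, cut at about 21% in these data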
NOD2 RIPK2 PPI: blocks binding of human NOD2 to RIPK2 | O43353 | 360,000 tested, 0.38% active | CHO BLA complementation NOD2-RIPK2, CCF4 ratio | inhibition, % at 4.98 µM; in the data active = inhibition above about 21%
Target sequence (O43353 whole entry, looked up): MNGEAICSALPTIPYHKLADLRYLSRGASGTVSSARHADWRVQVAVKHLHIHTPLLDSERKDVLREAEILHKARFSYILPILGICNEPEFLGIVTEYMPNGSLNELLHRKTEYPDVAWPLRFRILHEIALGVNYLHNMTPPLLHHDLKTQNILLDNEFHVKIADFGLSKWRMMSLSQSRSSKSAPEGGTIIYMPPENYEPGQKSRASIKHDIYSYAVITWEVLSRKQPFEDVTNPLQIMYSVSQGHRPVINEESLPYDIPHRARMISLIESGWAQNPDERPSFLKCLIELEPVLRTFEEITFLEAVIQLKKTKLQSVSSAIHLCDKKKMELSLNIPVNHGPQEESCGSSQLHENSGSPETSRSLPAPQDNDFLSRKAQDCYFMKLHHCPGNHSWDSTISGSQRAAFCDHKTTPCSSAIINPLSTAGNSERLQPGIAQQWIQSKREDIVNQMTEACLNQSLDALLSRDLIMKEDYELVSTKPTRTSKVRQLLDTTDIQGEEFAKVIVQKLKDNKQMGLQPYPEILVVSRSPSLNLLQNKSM
Neddyl block: cullin neddylation inhibition; inhibition, % at 25 µM; 360,000 tested, 0.58% active; TR-FRET cullin neddylation, biochemical; P61081+Q13564; in the data active = inhibition above about 36%
Neddyl conf: cullin neddylation inhibition, confirmation; shares compounds with Neddyl block; 1,800 tested, 13% active; AID 652217; calls only at 25 µM; TR-FRET cullin neddylation biochemical assay; in the data active = inhibition above about 40%;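 also: neddylation substrate is the cullin 1 ring ligase complex with SKP2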
A number is an active result; . = inactive; / = not tested or not shown; + = active, no number.

SMILES	TLR4-MyD88 BLA	NPR2 activator	NPR1 activator	TLR9-MyD88 inh	NOD2 RIPK2 PPI	Neddyl block	Neddyl conf
COC(=O)[C@]12C[C@H](CC(=O)NCC3CCCCC3)C(=O)N(Cc3ccc(Cl)cc3Cl)C1=C[C@H](C(C)C)O[C@@H]2C1CC1	/	.	.	/	/	/	/
Cn1nc(C(C)(C)C)cc1C(=O)N1CCCCC1c1cc(C(=O)Nc2ccccc2Cl)no1 (configuration not stated)	/	.	.	/	.	.	/
Cc1cccn2c(=O)c3cc(C(=O)N4CCCC(C)C4)sc3nc12 (configuration not stated)	/	.	.	.	.	54	.
COc1cccc(/C=N/Nc2ncnc3c2[nH]c2ccc(C)cc23)c1OC	/	.	.	.	.	81	.
COc1ccc2oc(C(=O)OCC(=O)N(Cc3ccccc3)C(C)C)c(C)c2c1	/	.	.	.	.	44	.
COc1ccc2oc(C(=O)OCC(=O)N(C)Cc3ccccc3)c(C)c2c1	/	.	.	.	.	/	/
COC(=O)c1[nH]c2ccc(C)cc2c1NC(=O)CCN1CCN(Cc2ccc3c(c2)OCO3)CC1	.	.	.	.	.	42	.
S=C(c1ccc(-c2cc(Cl)ccc2Cl)o1)N1CCCCC1	.	.	.	.	.	.	/
CCOc1ccc(OCc2ccc(C(=O)N3CCOCC3)cc2)cc1	.	.	.	.	.	.	/
NC(=O)c1nn(-c2ccccc2)nc1NC(=O)CN1CCCCC1	.	.	.	.	.	46	.
CC(=O)c1ccc(NC(=O)COC(=O)CCN2C(=O)c3cccc([N+](=O)[O-])c3C2=O)cc1	.	.	.	.	.	.	/
COC(=O)[C@]12C[C@H](CC(=O)NCC34CC5CC(CC(C5)C3)C4)C(=O)N(Cc3ccco3)C1=C[C@H](C1CCCC1)O[C@@H]2C	/	.	.	/	/	/	/
COc1ccc2oc(C(=O)OC(C)C(=O)NCc3ccccc3)c(C)c2c1 (configuration not stated)	/	.	.	.	.	42	.
Oc1cc(O)cc(/C=C/c2ccc(O)c(O)c2)c1	/	.	.	.	.	60	/
CCN(CC)c1ccc2c(Cl)cc(=O)oc2c1	.	.	.	/	/	/	/
C/C(=N\NC(=O)c1ccc(NS(=O)(=O)c2cccs2)cc1)c1ccc(O)cc1O	/	.	.	.	.	42	/
C[C@@H]1CN([C@@H](C)CO)C(=O)c2cc(/C=C/c3ccccc3)cnc2O[C@@H]1CN(C)S(=O)(=O)c1ccc(F)cc1	/	.	.	.	.	41.4	.
C=CCN1[C@@H](C)COc2cc(N3CCCC3)ccc2S1(=O)=O	/	.	.	/	/	/	/
Cc1cc(=O)oc2cc(NC(=S)NCc3ccccn3)ccc12	.	.	.	.	.	.	/
COc1ccc2c(C(=O)CN3CCSCC3)c[nH]c2c1	/	.	.	.	.	39	.
Cc1[nH]c2ccccc2c1/C=N/NC(=O)c1cc(-c2cccs2)[nH]n1	.	.	.	.	.	44.5	.
CCCCOc1ccc(C(=O)N2CCN(c3ccc(N4CCOCC4)nn3)CC2)cc1	/	.	.	.	.	63	/
Cc1ccc(C(=O)O)cc1-c1ccc(/C=C2/NC(=O)N(c3ccccc3)C2=O)o1	.	.	.	.	.	47	/
CCN1CCN(Cc2c(O)ccc3c2O/C(=C\C=C\c2ccccc2)C3=O)CC1	.	.	.	.	.	.	/
COC(=O)[C@@]12CCCCC3=C1N(CCC3)C(=O)[C@H]2CC(=O)NCc1ccc(C)o1	/	.	.	/	/	/	/
SMILES	TLR4-MyD88 BLA	NPR2 activator	NPR1 activator	TLR9-MyD88 inh	NOD2 RIPK2 PPI	Neddyl block	Neddyl conf
O=C(Nc1ccc2nc(-c3ccco3)[nH]c2c1)c1cccs1	.	.	.	.	.	45	.
CCOc1ccc(-n2c(SCC(=O)Nc3ccc(S(=O)(=O)Nc4nccs4)cc3)nnc2-c2ccco2)cc1	/	.	.	/	/	/	/
CN(C)c1ccc(/C=C/c2c([N+](=O)[O-])c(=O)n(C)c(=O)n2C)cc1	/	.	.	.	.	43.6	.
Cc1ccccc1Cn1nc(C)c(NC(=O)c2cc3nc(-c4ccco4)cc(C(F)(F)F)n3n2)c1C	.	.	.	.	.	42	.
S=C(Nc1cccc(Cl)c1)OCCN1CCCC12CCC(c1ccccc1)CC2 (configuration not stated)	/	.	.	/	/	/	/
CCN(Cc1cn(Cc2ccc(C)cc2)nn1)S(=O)(=O)c1ccccc1Br	/	.	.	/	/	/	/

High-throughput results from PubChem BioAssay.
